Drawing on PubChem BioAssay (NCATS), this text covers activation, Potency and viability for three molecules.

One may read the viability as a read-out of living cells in per cent, often relative to untreated cells.

In assay [1] the target is Cellular tumor antigen p53 (Homo sapiens) (UniProt P04637). Put plainly: Primary qHTS for small molecule compounds that upregulate eGFP-tagged delta133p53alpha (in N-terminal) cells. (AID 2060322).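 Further: 0% = DMSO vehicle and 100% = reference activator; nearly all actives have a fitted effect of over 75% in size.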 The conditions noted are these: NCI-H358 eGFP-delta133p53alpha fluorescence, 24 h; activation: stronger effect = higher value. The essentials:
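NCI-H358 cells pre-induced 24 h with 10 ng/ml doxycycline to express N-terminal eGFP-delta133p53alpha, then dosed 24 h at 37C without doxycycline; fixed, Hoechst-stained, GFP intensity by laser scanning cytometry, normalized to DMSO (0%) and 57.5 uM 5-azacytidine (100%).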
A general note: Quantitative high-throughput screening tests each substance at several concentrations.

Assay [2] shares this target. Put plainly: Primary qHTS for small molecule compounds that upregulate eGFP-tagged delta133p53alpha (in C-terminal) cells. (AID 2060324).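 Further: 0% = DMSO wells and 100% = 57.5 µM 5-azacytidine.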 The conditions noted are these: NCI-H358 delta133p53alpha-eGFP (C-terminal tag), GFP fluorescence imaging, 24 h; series mostly up to 57.5 µM. The essentials:
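NCI-H358 cells with doxycycline-inducible D133p53a-eGFP (C-terminal tag), pre-induced 24 h with 100 ng/ml doxycycline, plated 800/well in doxycycline-free medium and treated 24 h at 37 °C with compound titrations. Cells were then fixed and Hoechst-stained, and GFP intensity was read by laser scanning cytometry.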

The target in assay [3] is Aldehyde dehydrogenase, mitochondrial (Homo sapiens) (UniProt P05091). Put plainly: qHTS for Inhibitors of the Aldehyde Dehydrogenase Family (ALDH2) Validation screens (AID 2061302; active means well fitted inhibition curve with a large enough effect; title and protocol of this record describe different tests;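 further: plate controls were DMSO vehicle for no effect and maximal DPI positive control response for full effect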). The conditions noted are these: ALDH inhibition qHTS; series mostly up to 42.6 µM.
Assay [4] shares this target. Put plainly: qHTS for Inhibitors of the Aldehyde Dehydrogenase Family (ALDH2) Primary screen (AID 2061308).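 Further: plate controls were vehicle for no effect and reference inhibitor for full effect; nearly all actives have a fitted effect of over 55% in size.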 The conditions noted are these: ALDH2 enzyme inhibition qHTS, 1536-well; series mostly up to 56 µM.
Assay [5] addresses Retinaldehyde dehydrogenase 3 (Homo sapiens) (UniProt P47895). Put plainly: qHTS for Inhibitors of the Aldehyde Dehydrogenase Family (ALDH1A3) Validation screen (AID 2061312). Further: on the % scale 0 is the no-effect control and ±100 the full control effect; nearly all actives have a fitted effect of over 45% in size. As to conditions: ALDH1A3 enzyme inhibition qHTS validation, fluorescence; series mostly up to 84.7 µM.
Assay [6] has the same target. Put plainly: qHTS for Inhibitors of the Aldehyde Dehydrogenase Family (ALDH1A3) Primary screen (AID 2061315).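 Further: plate controls were DMSO vehicle for no effect and reference inhibitor for full effect.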 The conditions noted are these: ALDH inhibition qHTS; series mostly up to 56 µM.
The nature of assay [7]: BET inhibitor-based combinations targeting novel dependencies in MECOM-rearranged (r) AML: SET-2 cell line (AID 2202231). Further: nearly all actives have a fitted effect of over 35% in size. Further: potency means the concentration at half of the fitted maximal effect.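 On viability: plate controls were DMSO treated cells for no effect and wells without cells for full effect.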 The conditions noted are these: SET-2 AML cells viability, CellTiter-Glo luminescence, 48 h; viability: stronger effect = lower value, concentration not given here. The essentials:
(§1)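 AML cell lines seeded at 500 cells/well, treated with 11-point dose curves for 48 h. Viability by CellTiter-Glo luminescence, normalised to DMSO and empty wells; activity expressed as AUC and per-cell-line Z-transformed AUC.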
A general note: Cellular ATP, detected with luciferase, serves as a proxy for viable cell number.

Assay [8] in a line: BET inhibitor-based combinations targeting novel dependencies in MECOM-rearranged (r) AML: MV-4-11 cell line (AID 2202233). Further: potency means the concentration at half of the fitted maximal effect; nearly all actives have a fitted effect of over 45% in size. The conditions noted are these: MV-4-11 AML viability, CellTiter-Glo luminescence, 48 h; series mostly up to 46 µM. The essentials: (§2)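 Cells at 500/well were exposed for 48 hr to MIPE v5.0 drugs as 11-point dose curves. Viability was read by CellTiter-Glo luminescence and normalized to DMSO and empty-well controls. Activity was expressed as AUC and per-cell-line Z-AUC.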

A short description of assay [9]: BET inhibitor-based combinations targeting novel dependencies in MECOM-rearranged (r) AML: UCSD-AML1 cell line (AID 2202235).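 Further: plate controls were DMSO vehicle wells for no effect and blank wells for full effect; nearly all actives have a fitted effect of over 40% in size.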 The conditions noted are these: UCSD-AML1 AML cells viability, CellTiter-Glo, 48 h; series mostly up to 46 µM. The essentials: as §2
A short description of assay [10]: BET inhibitor-based combinations targeting novel dependencies in MECOM-rearranged (r) AML: AML-191 cell line (AID 2202236;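 further: plate controls were vehicle wells for no effect and wells without cells for full effect; nearly all actives have a fitted effect of over 35% in size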). As to conditions: AML-191 viability, CellTiter-Glo luminescence, 48 h; series mostly up to 46 µM. The essentials:
as §1

Assay [11] in a line: BET inhibitor-based combinations targeting novel dependencies in MECOM-rearranged (r) AML: AML-194 cell line (AID 2202237;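 further: plate controls were vehicle wells for no effect and wells without cells for full effect; nearly all actives have a fitted effect of over 40% in size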). The conditions noted are these: AML-194 (MECOM-r AML) viability, CellTiter-Glo, 48 h; series mostly up to 46 µM. The essentials: as §1

Values joined by “and” are separate entries in the source; they are usually repeats but may differ in a detail not shown here. Equal entries are not always repeated. Inconclusive results are not listed. Unmarked numbers belong to inactive results. Active and inactive are the calls of the source. Unless noted, the call rests on the fitted dose curve; in most records, active means well fitted curve in the direction sought with a large enough effect; inconclusive means small, poorly fitted or top-dose-only effect, or another doubt; inactive means no such curve, though single readings can be large; an effect the other way counts as inactive or inconclusive.

Chain of Cellular tumor antigen p53 (Homo sapiens) (P04637 whole entry, looked up): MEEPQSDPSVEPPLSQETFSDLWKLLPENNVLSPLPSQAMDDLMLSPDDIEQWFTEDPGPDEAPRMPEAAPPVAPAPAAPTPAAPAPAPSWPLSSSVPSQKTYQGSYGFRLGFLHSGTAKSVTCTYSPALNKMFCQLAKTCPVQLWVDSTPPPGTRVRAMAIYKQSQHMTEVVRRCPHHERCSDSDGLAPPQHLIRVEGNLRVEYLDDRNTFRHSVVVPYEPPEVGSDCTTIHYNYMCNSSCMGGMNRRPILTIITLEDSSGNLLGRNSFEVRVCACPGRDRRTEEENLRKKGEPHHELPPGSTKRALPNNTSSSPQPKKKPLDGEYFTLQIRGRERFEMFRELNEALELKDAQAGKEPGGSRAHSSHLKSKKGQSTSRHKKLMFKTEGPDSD

As to `CCc1cncnc1N1CCN(Cc2nc3ccc(C(F)(F)F)cc3[nH]2)CC1`, the activation in assay [1] is -18% and -36.7% and 26.8%. The Potency entry in assay [2], in assay [3], in [4], in assay [5], in [6] and in [9] was “inactive” throughout. For the same molecule, the values for the Potency in assay [7] and in [8] were 14.8 µM (active) and 18.6 µM (active), respectively.

Regarding `CN(C)C(=O)[C@H](O)[C@H](Cc1ccccc1)NC(=O)c1cc2cc(Cl)ccc2[nH]1`, in assay [1], the activation is -2.47% and -33.3% and 7.64%. Besides, the Potency result in assay [2], in [3], in assay [4], in assay [5], in [6] and in assay [9] was “inactive” throughout. The Potency entry in assay [10] and in assay [11] was “inactive” throughout. For the same molecule, the viability in assay [7] is 95.3%.

For the molecule `CC(C)Cc1ccc([C@H](C)C(=O)O)cc1`, the activation in assay [1] is -12.1%. The Potency result in assay [2], in assay [3] and in [5] was “inactive” throughout.
